According to PubChem BioAssay AID1224921 (Broad Institute, 2016):
Hit rate of the full screen: of about 1,400 compounds, about 350 (25%) were called active. Roughly 2% stayed inconclusive and do not appear here. Only a sample is shown. Potency and affinity values are given separately. A number with no mark means an inactive call. The rule behind the calls is not given here.

Assay: C. difficile growth inhibition, confirmation, 4-point retest (AID 1224921);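 note: plate controls were DMSO wells for no effect and levofloxacin 16 µg/mL wells for full effect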
Settings: Clostridioides difficile clinical isolate growth, OD600, 24 h, active compounds read low; at 30 µM unless noted
For CO[C@@H]1CN(C)C(=O)c2cc(NC(=O)c3cnccn3)ccc2OC[C@@H](C)N(CCC(F)(F)F)C[C@H]1C, the max activity was -9.07% [at 35 µM]. CCCNC(=O)Nc1ccc2c(c1)OC[C@H](C)N(Cc1ccccc1)C[C@@H](C)[C@@H](OC)CN(C)C2=O gave a max activity of 27.8% [at 8 µM]. In the case of CNC[C@H]1Oc2ncc(-c3ccc(OC)cc3)cc2C(=O)N([C@H](C)CO)C[C@@H]1C, the max activity is reported as 27.6%. CO[C@H]1CN(C)C(=O)c2cc(NC(=O)c3ccccc3)ccc2OC[C@H](C)N(C)C[C@H]1C showed a max activity of -10.6% [at 1.95 µM]. CO[C@H]1CN(C)C(=O)c2ccc(NS(=O)(=O)c3ccccc3C)cc2OC[C@@H](C)N(S(C)(=O)=O)C[C@@H]1C gave a max activity of 15%. C[C@@H]1CN([C@@H](C)CO)S(=O)(=O)c2ccc(C#CC3CCCC3)cc2O[C@@H]1CN(C)Cc1cccnc1 showed a max activity of -18.2% [at 1.95 µM]. In the case of C[C@@H]1CCCCO[C@@H](CN(C)Cc2ccccc2)[C@H](C)CN([C@@H](C)CO)C(=O)c2cc(NC(=O)Nc3ccc(C(F)(F)F)cc3)ccc2O1, the max activity is reported as 26.5% [at 1.95 µM]. With C[C@@H]1CCCCO[C@H](CN(C)Cc2ccccc2)[C@@H](C)CN([C@H](C)CO)C(=O)c2cc(NC(=O)Nc3ccc(C(F)(F)F)cc3)ccc2O1 the max activity was 19.2% [at 8 µM]. With CO[C@@H]1CN(C)C(=O)c2cc(NC(=O)NC3CCCCC3)ccc2OC[C@@H](C)N(CCc2ccccc2)C[C@@H]1C the max activity was 17.7% [at 8 µM]. C[C@H](CO)N1C[C@H](C)[C@H](CN(C)Cc2ccc(-c3ccccc3)cc2)Oc2ncc(C#C[C@@H](C)O)cc2C1=O showed a max activity of 17.2%. CO[C@@H]1CN(C)C(=O)c2ccc(NC(=O)c3ccc(Oc4ccccc4)cc3)cc2OC[C@@H](C)NC[C@H]1C gave a max activity of -19.3% [at 2.1 µM]. CC(C)CC#Cc1ccc2c(c1)O[C@@H](CN(C)Cc1cccnc1)[C@@H](C)CN([C@H](C)CO)S2(=O)=O showed a max activity of 41.2%. C[C@H](CO)N1C[C@H](C)[C@H](CN(C)Cc2ccccc2)OCCCC[C@H](C)Oc2ccc(NC(=O)Nc3ccc(F)cc3)cc2C1=O gave a max activity of 37.9%. Compound C[C@@H]1CCCCO[C@H](CN(C)Cc2ccccc2)[C@H](C)CN([C@@H](C)CO)C(=O)c2cc(NC(=O)Nc3ccc(C(F)(F)F)cc3)ccc2O1 has a max activity of 26.5% [at 1.95 µM]. In the case of CC(C)C#Cc1ccc2c(c1)O[C@H](CN(C)Cc1ccncc1)[C@H](C)CN([C@H](C)CO)S2(=O)=O, the max activity is reported as 8.71%. CCCNC(=O)Nc1ccc2c(c1)C(=O)N(C)C[C@H](OC)[C@@H](C)CN(Cc1ccccc1)[C@H](C)CO2 gave a max activity of 17.2%. In the case of COc1ccc(NC(=O)Nc2cccc3c2O[C@@H](CN(C)C(=O)NC2CCCCC2)[C@H](C)CN([C@H](C)CO)C3=O)cc1, the max activity is reported as 7.41%. For O=C(C[C@@H]1C[C@@H]2c3cc(NC(=O)CC4CC4)ccc3O[C@@H]2[C@H](CO)O1)NCCc1ccccc1, the max activity was -14.8%. With CCC(=O)Nc1ccc2c(c1)C(=O)N(C)[C@@H]1CC[C@H](CC(=O)NCc3ccc(OC)cc3)O[C@@H]1CO2 the max activity was -3.51% [at 1.95 µM]. With CC(C)NC(=O)N(C)C[C@H]1Oc2cc(C#Cc3ccc(F)cc3)ccc2S(=O)(=O)N([C@@H](C)CO)C[C@@H]1C the max activity was 24.4%. C[C@@H]1CN([C@H](C)CO)C(=O)c2cccc(NS(C)(=O)=O)c2O[C@H]1CN(C)Cc1ccccc1 gave a max activity of 32.7%. CO[C@@H]1CN(C)C(=O)c2cc(NC(=O)c3ccccc3)ccc2OC[C@H](C)N(CC2CC2)C[C@@H]1C showed a max activity of 19.6%. Compound COc1cccc(C(=O)Nc2ccc3c(c2)OC[C@@H](C)N(C(=O)C2CCCC2)C[C@H](C)[C@H](OC)CN(C)C3=O)c1 has a max activity of 7.82%. For CCCC(=O)Nc1ccc2c(c1)C(=O)N(C)C[C@@H](OC)[C@@H](C)CN(Cc1ccccc1)[C@@H](C)CO2, the max activity was 9.16%. With CCCNC(=O)N(C)C[C@@H]1Oc2cc(C#Cc3cccc(F)c3)ccc2S(=O)(=O)N([C@H](C)CO)C[C@H]1C the max activity was 64.3%. With O=C(Nc1cc(F)ccc1F)N[C@H]1CC[C@@H](CC(=O)N2CCc3ccccc3C2)O[C@@H]1CO the max activity was 31.4%. CO[C@H]1CN(C)C(=O)c2cc(NS(=O)(=O)c3cccc(F)c3)ccc2OC[C@H](C)N(Cc2cc(F)ccc2F)C[C@@H]1C showed a max activity of -7.26% [at 8 µM]. For CCCN1C[C@@H](C)[C@H](OC)CN(C)C(=O)c2cc(NC(=O)CC)ccc2OC[C@@H]1C, the max activity was -10.1%. Work on COc1ccc(NC(=O)Nc2ccc3c(c2)[C@H]2C[C@H](CC(=O)NCc4ccccc4F)O[C@@H](CO)[C@H]2O3)cc1 yielded a max activity of -14.5% [at 8 µM]. Work on C[C@H]1CN([C@@H](C)CO)C(=O)c2cccc(NC(=O)NC3CCCCC3)c2O[C@H]1CN(C)C(=O)Nc1ccc(C(F)(F)F)cc1 yielded a max activity of 17.7% [at 7.5 µM]. With CO[C@@H]1CN(C)C(=O)c2ccc(NC(=O)C3CC3)cc2OC[C@H](C)N(Cc2cncnc2)C[C@@H]1C the max activity was -6.19% [at 1.95 µM]. CO[C@H]1CN(C)C(=O)c2ccc(NC(=O)C3CC3)cc2OC[C@H](C)N(Cc2cncnc2)C[C@@H]1C gave a max activity of -11.8%. With CO[C@H]1CN(C)C(=O)c2ccc(NC(C)=O)cc2OC[C@@H](C)N(Cc2cc(F)ccc2F)C[C@H]1C the max activity was -8.57% [at 1.95 µM]. CCCNC(=O)Nc1ccc2c(c1)OC[C@@H](C)N(Cc1ccccc1)C[C@H](C)[C@H](OC)CN(C)C2=O gave a max activity of 33.5%. CCS(=O)(=O)Nc1ccc2c(c1)C(=O)N(C)C[C@H](OC)[C@H](C)CN(CC1CCCC1)[C@H](C)CO2 gave a max activity of -9.54% [at 1.95 µM]. C[C@@H]1CN([C@@H](C)CO)C(=O)Cc2cc(NC(=O)CCCN(C)C)ccc2O[C@H]1CN(C)Cc1ccc(Oc2ccccc2)cc1 gave a max activity of 12.2% [at 8 µM]. C[C@H](CO)N1C[C@H](C)[C@@H](CN(C)Cc2ccccc2)Oc2ccc(NC(=O)Nc3cccc4ccccc34)cc2CC1=O gave a max activity of 21.6%. Compound CC(C)NC(=O)Nc1ccc2c(c1)CC(=O)N([C@@H](C)CO)C[C@@H](C)[C@@H](CN(C)Cc1ccc(-c3ccccc3)cc1)O2 has a max activity of 42.2%. C[C@@H]1CN([C@@H](C)CO)C(=O)Cc2cc(NC(=O)Nc3ccc(C(F)(F)F)cc3)ccc2O[C@@H]1CN(C)Cc1ccccc1 gave a max activity of 36.8% [at 35 µM]. Compound C[C@@H]1CN([C@@H](C)CO)C(=O)Cc2cc(NC(=O)Nc3cccc4ccccc34)ccc2O[C@H]1CN(C)Cc1ccccc1 has a max activity of 34.5%. With C[C@@H]1CN([C@H](C)CO)C(=O)Cc2cc(NC(=O)Nc3cccc4ccccc34)ccc2O[C@H]1CN(C)Cc1ccccc1 the max activity was 31.3% [at 8 µM]. For CCCN(C)C[C@H]1Oc2cc(C#CCC3CCCC3)ccc2S(=O)(=O)N([C@@H](C)CO)C[C@H]1C, the max activity was 28.1% [at 8 µM]. CCCN1C[C@H](C)[C@@H](OC)CN(C)C(=O)c2ccc(NC(=O)c3ccc(F)cc3)cc2OC[C@@H]1C showed a max activity of -10.8% [at 1.95 µM]. With CO[C@@H]1CN(C)C(=O)c2cc(NC(C)=O)ccc2OC[C@@H](C)N(Cc2nccs2)C[C@@H]1C the max activity was 17.3%. For O=C(C[C@@H]1C[C@H]2c3cc(NC(=O)NC4CCCC4)ccc3O[C@H]2[C@@H](CO)O1)NCc1ccccc1F, the max activity was -6.86% [at 1.95 µM]. CO[C@H]1CN(C)C(=O)c2ccc(NC(C)=O)cc2OC[C@H](C)N(C(=O)c2ccccc2F)C[C@@H]1C showed a max activity of -11.1% [at 0.5 µM]. C[C@@H]1CN([C@H](C)CO)S(=O)(=O)c2ccc(/C=C/c3ccccc3)cc2O[C@@H]1CN(C)C(=O)Nc1cc(F)ccc1F gave a max activity of 35.6%. Compound CO[C@H]1CN(C)C(=O)c2cc(NC(=O)C3CCC3)ccc2OC[C@@H](C)N(Cc2ccc(F)cc2)C[C@@H]1C has a max activity of 29.4%. CCC(=O)N1C[C@@H](C)[C@H](OC)CN(C)C(=O)c2ccc(NC(=O)c3cc(C)on3)cc2OC[C@@H]1C showed a max activity of -1.88% [at 1.95 µM]. In the case of C[C@@H](NC(=O)C[C@H]1C=C[C@@H](NC(=O)CN2CCOCC2)[C@H](CO)O1)c1ccccc1, the max activity is reported as -14.1% [at 8 µM]. In the case of CCC(=O)Nc1ccc2c(c1)C(=O)N(C)C[C@H](OC)[C@H](C)CN(C(=O)CN1CCOCC1)[C@@H](C)CO2, the max activity is reported as -5.93% [at 8 µM]. In the case of COc1cccc(NC(=O)N[C@H]2C=C[C@H](CC(=O)NCc3ccncn3)O[C@@H]2CO)c1, the max activity is reported as -9.51% [at 0.5 µM]. Compound CCCC#Cc1ccc2c(c1)O[C@@H](CN(C)Cc1ccncc1)[C@@H](C)CN([C@H](C)CO)S2(=O)=O has a max activity of 33.3%. With CO[C@H]1CN(C)C(=O)c2cc(NC(C)=O)ccc2OC[C@@H](C)N(CC2CCCCC2)C[C@H]1C the max activity was -7.37% [at 1.95 µM]. O=C(N[C@H]1C=C[C@@H](CC(=O)N2CCc3ccccc3C2)O[C@H]1CO)C1CC1 showed a max activity of -11.9% [at 1.95 µM]. For Cc1ccc(-c2ccc3c(c2)O[C@H](CN(C)C(=O)NC(C)C)[C@H](C)CN([C@@H](C)CO)S3(=O)=O)cc1, the max activity was 20.5%. For Cc1ccc(-c2ccc3c(c2)O[C@H](CN(C)Cc2ccncc2)[C@@H](C)CN([C@@H](C)CO)S3(=O)=O)cc1, the max activity was 32.6%.
